Structures are written as SMILES. Records with an inconclusive call do not appear. Where a call stands in place of a potency, no number is given. Activity calls are given as the source filed them. Calls follow the shape of the dose curve; as a rule, active = well fitted inhibition curve with a large enough effect; inconclusive = small, poorly fitted or top-dose-only effect; inactive = flat fitted curve, though single readings scatter.

For one test, the system named is AA1029. The test is described as follows: qHTS profiling for inhibitors of Plasmodium falciparum proliferation (AID 504749). Also: nearly all actives have a fitted effect of over 60% in size. Particulars: P. falciparum in erythrocytes, SYBR Green DNA, 72 h; series mostly up to 28.7 µM. An outline of the steps:
(§1)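 P. falciparum-infected erythrocytes (0.3% parasitemia, 2.5% hematocrit final) were exposed to compounds for 72 h at 37 C in 5% CO2, then lysed with SYBR Green buffer overnight at room temperature; parasite DNA fluorescence was normalized to artemisinin and DMSO controls.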
A general note: In qHTS, concentration-response curves come from the screen itself.
Consider `CC1=CCC(C(C)(C)O)CC1` (stereo not given), for which the Potency result is “inactive”.
Turning to `Oc1cc(O)c2c(c1)OC(c1ccc(O)c(O)c1)C(O)C2` (stereo not given), the Potency result was “inactive”.
Turning to `CC1=C(/C=C/C(C)=C/C=C/C(C)=C/C=C/C=C(C)/C=C/C=C(C)/C=C/C2=C(C)CCCC2(C)C)C(C)(C)CCC1`, the Potency result is “inactive”.
With `CCCCCCCC(=O)O`, the Potency entry is “inactive”.
For `Cc1c(C)c2c(c(C)c1O)CC[C@@](C)(CCC[C@H](C)CCC[C@H](C)CCCC(C)C)O2`, the Potency result was “inactive”.

For the next test, the system named is AS120. The test is described as above. To be noted: P. falciparum in erythrocytes, SYBR Green DNA, 72 h; series mostly up to 28.7 µM. An outline of the steps: as §1
As to `CC1=CCC(C(C)(C)O)CC1` (stereo not given), the Potency result was “inactive”.
For `Oc1cc(O)c2c(c1)OC(c1ccc(O)c(O)c1)C(O)C2` (stereo not given), the Potency entry is “inactive”.
As for `CC1=C(/C=C/C(C)=C/C=C/C(C)=C/C=C/C=C(C)/C=C/C=C(C)/C=C/C2=C(C)CCCC2(C)C)C(C)(C)CCC1`, the Potency entry is “inactive”.
Turning to `CCCCCCCC(=O)O`, the Potency result is “inactive”.
For `Cc1c(C)c2c(c(C)c1O)CC[C@@](C)(CCC[C@H](C)CCC[C@H](C)CCCC(C)C)O2`, the Potency entry is “inactive”.

Source of the values: PubChem BioAssay (NCATS).
